# Laboratory results from PubChem BioAssay.
# Activity calls are given as the source filed them.
# What was measured:
# [1] = binders of probe aFSTL3 on microarray, primary screen, stem cell growth factor project, biochemical, small-molecule microarray, fluorescence 635/667 (AID 1064); details: higher = more signal;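 note: measures binding of the biotinylated anti-FSTL3 antibody to printed compounds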
# [2] = binders from COS7 lysate, DM2A8 probe, primary screen, torsin A project, cell lysate, small-molecule microarray, fluorescence 635/667 (AID 1065); details: higher = more signal, COS7 lysate expressing mutant human TOR1A
# [3] = binders of probe aFGF2 on microarray, primary screen, stem cell growth factor project, biochemical, small-molecule microarray, fluorescence 635/667 (AID 1067); details: higher = more signal;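 note: measures binding of biotinylated aFGF2 protein to printed compounds on slides; z-score merges feature fluorescence and signal-to-noise across triplicate slides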
# [4] = binders of probe aFGF10 on microarray, primary screen, stem cell growth factor project, biochemical, small-molecule microarray, fluorescence 635/667 (AID 1071); details: higher = more signal;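 note: score merges 667 nm spot intensity and signal to noise from triplicate slides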
# [5] = target: Neurogenic locus notch homolog protein 2 (Homo sapiens) (UniProt Q04721); assay: Notch2 binders on small-molecule microarrays, primary screen, biochemical, small-molecule microarray, 635 nm fluorescence, stem cell growth factors (AID 1073); details: Notch2 binding, higher = more signal
# Sequence of Neurogenic locus notch homolog protein 2 (Homo sapiens) (Q04721 whole entry, looked up, canonical isoform): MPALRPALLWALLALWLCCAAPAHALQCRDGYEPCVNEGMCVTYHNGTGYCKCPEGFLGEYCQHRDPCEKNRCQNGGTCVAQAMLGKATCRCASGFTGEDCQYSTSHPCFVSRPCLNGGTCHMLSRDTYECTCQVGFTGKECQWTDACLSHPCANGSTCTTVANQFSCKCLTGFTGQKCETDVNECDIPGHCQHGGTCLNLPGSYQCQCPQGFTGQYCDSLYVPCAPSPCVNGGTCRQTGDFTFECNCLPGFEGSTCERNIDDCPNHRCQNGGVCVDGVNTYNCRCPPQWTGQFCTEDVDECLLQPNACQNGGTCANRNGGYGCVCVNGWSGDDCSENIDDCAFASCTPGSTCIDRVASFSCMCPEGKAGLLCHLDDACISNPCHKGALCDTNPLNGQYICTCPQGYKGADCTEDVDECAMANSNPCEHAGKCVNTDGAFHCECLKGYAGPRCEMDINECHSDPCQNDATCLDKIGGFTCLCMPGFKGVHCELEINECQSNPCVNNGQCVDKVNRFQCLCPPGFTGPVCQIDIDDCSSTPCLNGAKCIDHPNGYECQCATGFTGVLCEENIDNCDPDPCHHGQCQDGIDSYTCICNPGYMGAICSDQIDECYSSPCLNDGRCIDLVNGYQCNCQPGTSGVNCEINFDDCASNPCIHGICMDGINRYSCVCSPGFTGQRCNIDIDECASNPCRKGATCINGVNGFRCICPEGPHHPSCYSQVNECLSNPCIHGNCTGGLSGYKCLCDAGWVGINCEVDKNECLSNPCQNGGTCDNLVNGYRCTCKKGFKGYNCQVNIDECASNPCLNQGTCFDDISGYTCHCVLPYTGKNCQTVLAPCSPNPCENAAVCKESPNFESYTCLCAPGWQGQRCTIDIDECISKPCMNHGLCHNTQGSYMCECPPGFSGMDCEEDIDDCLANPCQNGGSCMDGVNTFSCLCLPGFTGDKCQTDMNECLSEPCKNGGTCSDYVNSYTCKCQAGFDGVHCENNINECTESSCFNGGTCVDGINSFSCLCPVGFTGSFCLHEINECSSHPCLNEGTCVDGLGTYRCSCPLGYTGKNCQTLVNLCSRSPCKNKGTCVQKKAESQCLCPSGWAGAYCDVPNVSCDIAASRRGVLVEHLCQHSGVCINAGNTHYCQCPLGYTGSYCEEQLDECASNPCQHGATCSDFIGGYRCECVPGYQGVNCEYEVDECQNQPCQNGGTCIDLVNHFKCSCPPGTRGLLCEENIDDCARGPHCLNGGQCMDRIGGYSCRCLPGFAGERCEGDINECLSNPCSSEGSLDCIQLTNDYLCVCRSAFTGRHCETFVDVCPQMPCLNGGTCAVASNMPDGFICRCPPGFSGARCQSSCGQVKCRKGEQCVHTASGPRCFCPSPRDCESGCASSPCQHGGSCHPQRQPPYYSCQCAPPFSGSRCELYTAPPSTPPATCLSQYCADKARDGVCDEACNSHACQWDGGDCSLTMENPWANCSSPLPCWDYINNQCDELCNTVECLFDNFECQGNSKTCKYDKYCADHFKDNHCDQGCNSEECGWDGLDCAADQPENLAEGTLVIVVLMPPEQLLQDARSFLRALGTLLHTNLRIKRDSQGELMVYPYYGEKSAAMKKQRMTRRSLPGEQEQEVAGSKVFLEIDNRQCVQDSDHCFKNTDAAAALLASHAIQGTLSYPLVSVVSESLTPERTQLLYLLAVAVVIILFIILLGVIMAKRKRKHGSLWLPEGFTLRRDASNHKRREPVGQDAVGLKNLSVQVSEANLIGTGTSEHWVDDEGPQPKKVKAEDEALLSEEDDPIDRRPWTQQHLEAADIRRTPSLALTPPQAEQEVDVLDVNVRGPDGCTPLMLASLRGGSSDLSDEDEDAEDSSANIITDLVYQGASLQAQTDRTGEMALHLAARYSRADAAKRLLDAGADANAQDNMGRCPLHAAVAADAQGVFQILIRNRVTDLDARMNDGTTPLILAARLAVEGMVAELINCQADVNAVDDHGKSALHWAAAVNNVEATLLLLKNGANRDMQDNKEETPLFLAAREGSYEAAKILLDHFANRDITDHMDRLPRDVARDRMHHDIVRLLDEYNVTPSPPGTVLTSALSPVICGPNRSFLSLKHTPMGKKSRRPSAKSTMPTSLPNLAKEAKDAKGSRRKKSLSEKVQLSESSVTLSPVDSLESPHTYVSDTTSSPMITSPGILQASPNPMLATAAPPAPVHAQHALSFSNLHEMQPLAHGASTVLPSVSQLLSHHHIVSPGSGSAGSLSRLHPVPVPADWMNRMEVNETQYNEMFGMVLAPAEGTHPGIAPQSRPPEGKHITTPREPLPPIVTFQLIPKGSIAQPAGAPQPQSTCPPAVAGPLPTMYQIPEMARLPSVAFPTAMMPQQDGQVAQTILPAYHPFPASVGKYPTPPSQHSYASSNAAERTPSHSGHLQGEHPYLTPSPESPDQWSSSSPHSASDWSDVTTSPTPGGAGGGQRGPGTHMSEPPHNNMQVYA
# [6] = target: Pro-neuregulin-1, membrane-bound isoform (Homo sapiens) (UniProt Q02297); assay: NRG1 binders on small-molecule microarrays, primary screen, psychiatric disease protein project, biochemical, small-molecule microarray, fluorescence 635/667 (AID 1075); details: NRG1 binding, 635 nm fluorescence, higher = more signal;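 note: score combines 667 nm spot fluorescence with signal to noise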
# [7] = test system: Neuregulin-1 EGF-like domain; assay: binders of neuregulin-1 EGF-like domain, primary screen, biochemical, small-molecule microarray, 635 nm fluorescence (AID 1081); details: small-molecule microarray binding, higher = more signal;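 note: binding of the protein to compounds printed on small-molecule microarray slides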
# [8] = FRG1 promoter luciferase signal modulators, primary screen, FRG1 inhibition for FSHD, cell-based, C2C12 myotubes, firefly/Renilla luciferase, luminescence (AID 1084); details: higher = more signal, called active from +8 up or from −8 down
# [9] = binders of probe aFST on microarray, primary screen, stem cell growth factor project, biochemical, small-molecule microarray, fluorescence 635/667 (AID 1086); details: higher = more signal;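 note: score merges 667 nm fluorescence with signal-to-noise of each printed compound spot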
# [10] = binders of probe aHhip on microarray, primary screen, stem cell growth factor project, biochemical, small-molecule microarray, fluorescence 635/667 (AID 1087); details: higher = more signal;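 note: score merges spot fluorescence at 667nm with spot signal to noise ratio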
# [11] = test system: PRMT1 (protein arginine N-methyltransferase 1); assay: PRMT1 binders on small-molecule microarrays, primary screen, biochemical, small-molecule microarray, 635 nm fluorescence (AID 1088); details: small-molecule microarray binding, higher = more signal;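 note: binding of Prmt1 protein to compounds spotted on small-molecule microarray slides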
# [12] = yeast growth modulation, basal conditions, primary screen, YJM789 clinical isolate, OD600, 24 h (AID 1089);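 note: growth of clinical yeast isolate S. cerevisiae YJM 789 seeded 1000 cells per well; test concentration not given here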; details: S. cerevisiae YJM789 growth, higher = more signal, called active from +8 up or from −8 down
# [13] = fission yeast growth modulation, primary screen, strain 972, OD600, 24 h, no modulator (AID 1090);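 note: basal condition with compound alone and no growth modifier present; test concentration not given here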; details: S. pombe 972 growth, higher = more signal, called active from +8 up or from −8 down
# [14] = S. cerevisiae growth modulation with rapamycin, primary screen, strain BY4716, OD600, 96 h (AID 1091); details: higher = more signal, called active from +8 up or from −8 down; note: test concentration not given here
# [15] = target: Torsin-1A-interacting protein 2 (Homo sapiens) (UniProt Q8NFQ8); assay: LULL1 binders on small-molecule microarray, primary screen, cell lysate, human LULL1 lysate, 635/667 nm fluorescence (AID 1092); details: hLULL1 lysate binding, 635 nm fluorescence, higher = more signal;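 note: probe is lysate of COS7 cells overexpressing human LULL1; score merges per-feature 667 nm fluorescence with signal-to-noise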
# [16] = E. coli growth modulation, two-sided OD650, primary screen, E. coli filamentation project, strain DRC41, 24 h (AID 1093); details: OD650, 24 h, higher = more signal, called active from +8 up or from −8 down;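 note: MC1000 strain lacking acrAB efflux and sulA so SOS filamentation is blocked; test concentration not given here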
# [17] = small-molecule microarray binders of probe aLefty2, primary screen, biochemical, biotinylated probe, 635/667 nm fluorescence (AID 1094); details: higher = more signal;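 note: score merges spot fluorescence near 667 nm with spot signal-to-noise ratio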
# [18] = test system: Noggin (protein binding on small-molecule microarray); assay: Noggin binders on small-molecule microarray, primary screen, biochemical, 635/667 nm fluorescence (AID 1095); details: 635 nm fluorescence, higher = more signal;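 note: score merges 667 nm feature fluorescence with signal to noise over triplicate slides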
# [19] = target: Neurogenic locus notch homolog protein 3 (Homo sapiens) (UniProt Q9UM47); assay: NOTCH3 binders on small-molecule microarray, primary screen, biochemical, 635/667 nm fluorescence (AID 1096); details: NOTCH3 binding, 635 nm fluorescence, higher = more signal
# Sequence of Neurogenic locus notch homolog protein 3 (Homo sapiens) (Q9UM47 whole entry, looked up): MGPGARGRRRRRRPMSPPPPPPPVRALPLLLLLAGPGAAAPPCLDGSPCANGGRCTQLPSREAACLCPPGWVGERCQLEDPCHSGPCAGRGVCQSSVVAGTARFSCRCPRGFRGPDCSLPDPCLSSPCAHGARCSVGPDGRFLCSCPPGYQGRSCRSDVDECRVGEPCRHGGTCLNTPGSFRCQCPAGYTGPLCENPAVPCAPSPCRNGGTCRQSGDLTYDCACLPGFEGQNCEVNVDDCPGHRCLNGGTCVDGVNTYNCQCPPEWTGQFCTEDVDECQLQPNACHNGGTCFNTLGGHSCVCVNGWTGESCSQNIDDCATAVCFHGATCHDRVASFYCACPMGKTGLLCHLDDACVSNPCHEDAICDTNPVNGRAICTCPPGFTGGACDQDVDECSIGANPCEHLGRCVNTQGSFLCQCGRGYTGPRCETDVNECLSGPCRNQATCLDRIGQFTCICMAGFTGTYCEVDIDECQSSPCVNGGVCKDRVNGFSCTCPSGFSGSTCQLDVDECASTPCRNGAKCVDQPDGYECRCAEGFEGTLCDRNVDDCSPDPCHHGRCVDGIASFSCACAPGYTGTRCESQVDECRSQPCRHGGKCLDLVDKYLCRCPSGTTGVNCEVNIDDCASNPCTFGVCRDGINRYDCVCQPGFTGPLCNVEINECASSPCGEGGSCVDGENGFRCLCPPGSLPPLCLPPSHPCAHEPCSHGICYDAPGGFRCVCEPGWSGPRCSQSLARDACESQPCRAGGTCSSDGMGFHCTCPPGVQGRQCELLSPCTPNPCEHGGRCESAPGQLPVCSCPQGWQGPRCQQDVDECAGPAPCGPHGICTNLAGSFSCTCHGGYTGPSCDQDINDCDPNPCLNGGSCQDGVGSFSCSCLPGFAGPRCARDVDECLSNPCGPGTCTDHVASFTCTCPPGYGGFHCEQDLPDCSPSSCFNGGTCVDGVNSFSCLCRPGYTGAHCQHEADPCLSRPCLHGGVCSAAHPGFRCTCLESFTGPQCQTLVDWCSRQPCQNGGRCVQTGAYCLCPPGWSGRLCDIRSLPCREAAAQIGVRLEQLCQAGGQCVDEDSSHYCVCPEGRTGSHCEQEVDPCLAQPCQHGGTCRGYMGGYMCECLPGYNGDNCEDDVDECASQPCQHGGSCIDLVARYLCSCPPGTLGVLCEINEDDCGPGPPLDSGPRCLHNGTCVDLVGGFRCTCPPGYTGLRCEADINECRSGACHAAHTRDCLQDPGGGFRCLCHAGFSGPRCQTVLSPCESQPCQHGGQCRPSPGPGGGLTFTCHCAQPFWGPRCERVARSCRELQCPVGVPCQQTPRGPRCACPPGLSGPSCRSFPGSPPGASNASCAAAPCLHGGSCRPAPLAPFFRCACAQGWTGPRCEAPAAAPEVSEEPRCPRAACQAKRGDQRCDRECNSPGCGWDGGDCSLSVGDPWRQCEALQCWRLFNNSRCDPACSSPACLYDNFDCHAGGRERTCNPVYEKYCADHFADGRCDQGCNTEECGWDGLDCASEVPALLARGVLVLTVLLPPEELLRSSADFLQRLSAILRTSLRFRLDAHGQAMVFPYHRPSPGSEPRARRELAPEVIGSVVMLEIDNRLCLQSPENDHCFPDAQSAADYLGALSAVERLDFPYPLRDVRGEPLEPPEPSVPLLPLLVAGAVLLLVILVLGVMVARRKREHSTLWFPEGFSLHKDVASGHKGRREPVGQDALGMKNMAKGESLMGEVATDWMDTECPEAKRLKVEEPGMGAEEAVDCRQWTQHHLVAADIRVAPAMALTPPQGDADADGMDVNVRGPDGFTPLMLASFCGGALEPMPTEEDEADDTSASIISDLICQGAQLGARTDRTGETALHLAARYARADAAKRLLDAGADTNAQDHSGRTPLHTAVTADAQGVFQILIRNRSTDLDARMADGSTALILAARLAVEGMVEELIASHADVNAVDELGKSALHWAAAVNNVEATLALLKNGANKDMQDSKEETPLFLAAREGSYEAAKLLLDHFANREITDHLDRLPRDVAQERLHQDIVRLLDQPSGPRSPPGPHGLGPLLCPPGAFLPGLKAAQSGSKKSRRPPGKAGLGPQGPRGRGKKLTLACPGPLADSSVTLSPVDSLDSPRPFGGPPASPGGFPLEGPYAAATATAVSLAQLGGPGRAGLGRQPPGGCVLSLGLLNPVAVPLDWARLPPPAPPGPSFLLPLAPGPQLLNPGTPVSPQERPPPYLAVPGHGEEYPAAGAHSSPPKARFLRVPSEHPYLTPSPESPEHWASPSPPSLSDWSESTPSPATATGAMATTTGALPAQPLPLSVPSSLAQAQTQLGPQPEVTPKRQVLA
# [20] = small-molecule microarray binders of probe aEGFR, primary screen, biochemical, biotinylated probe, 635/667 nm fluorescence (AID 1097); details: higher = more signal;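 note: probe is a biotinylated anti-EGFR antibody binding compounds printed on slides; score combines fluorescence near 667 nm and signal to noise of each spot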
smiles,measurement,setting,value
CCOC(=O)C[C@H]1[C@H](OC(=O)c2ccc(-c3ccccc3)cc2)[C@@H](NC(=O)c2ccc3ccccc3c2)c2cc(OCCCO)ccc2N1C(=O)c1ccc2ccccc2n1,composite z-score,[1],-0.0093
same,composite z-score,[2],0.0135
same,composite z-score,[3],-0.06
same,composite z-score,[4],0.398
same,composite z-score,[5],0.676
same,composite z-score,[6],0.706
same,composite z-score,[7],0.15
same,z-score,[8],0.247 (inactive)
same,composite z-score,[9],0.426
same,composite z-score,[10],0.154
same,composite z-score,[11],1.15
same,z-score,[12],-0.72 (inactive)
same,z-score,[13],-0.918 (inactive)
same,z-score,[14],0.592 (inactive)
same,composite z-score,[15],1.47
same,z-score,[16],-0.56 (inactive)
same,composite z-score,[17],-0.0358
same,composite z-score,[18],0.372
same,composite z-score,[19],0.895
same,composite z-score,[20],0.0167
CN(C)CCCCNC(=O)[C@H]1C[C@H]2C(=O)N3CCC[C@H]3C(=O)N2[C@H]1c1ccc(O)cc1,composite z-score,[1],-1.12
same,composite z-score,[2],-1.77
same,composite z-score,[3],-0.284
same,composite z-score,[4],-1.1
same,composite z-score,[5],-1.3
same,composite z-score,[6],-1.06
same,composite z-score,[7],-0.239
same,z-score,[8],4.64 (inactive)
same,composite z-score,[9],0.0253
same,composite z-score,[10],-0.389
same,composite z-score,[11],0.765
same,z-score,[12],-0.859 (inactive)
same,z-score,[13],1.1 (inactive)
same,z-score,[14],-0.384 (inactive)
same,composite z-score,[15],0.391
same,z-score,[16],1.27 (inactive)
same,composite z-score,[17],-0.234
same,composite z-score,[18],-0.439
same,composite z-score,[19],0.229
same,composite z-score,[20],-0.45
C=CCN1C(=O)[C@@]2(O[C@@H](CCO)[C@H]([Si](C)(C)c3ccc(OC)cc3)[C@H]2C)c2cc(N3C(=O)c4ccccc4Oc4ccccc43)ccc21,composite z-score,[1],-0.033
same,composite z-score,[2],0.0892
same,composite z-score,[3],-0.0491
same,composite z-score,[4],0.907
same,composite z-score,[5],0.166
same,composite z-score,[6],0.402
same,composite z-score,[7],0.882
same,z-score,[8],-1.94 (inactive)
same,composite z-score,[9],-0.204
same,composite z-score,[10],-0.261
same,composite z-score,[11],0.0455
same,z-score,[12],1.34 (inactive)
same,z-score,[13],0.237 (inactive)
same,z-score,[14],9.42 (active)
same,composite z-score,[15],1.65
same,z-score,[16],2.15 (inactive)
same,composite z-score,[17],-0.0665
same,composite z-score,[18],0.514
same,composite z-score,[19],0.612
same,composite z-score,[20],-0.135
C=CCN1C(=O)[C@]2(CC=C)N=C(c3ccc(OCCCO)cc3)O[C@@H]2c2ccccc21,composite z-score,[1],0.967
same,composite z-score,[2],0.194
same,composite z-score,[3],0.123
same,composite z-score,[4],0.0547
same,composite z-score,[5],1.05
same,composite z-score,[6],1.03
same,composite z-score,[7],1.26
same,z-score,[8],-1.86 (inactive)
same,composite z-score,[9],0.61
same,composite z-score,[10],0.0327
same,composite z-score,[11],1.45
same,z-score,[12],-1.76 (inactive)
same,z-score,[13],-2.79 (inactive)
same,z-score,[14],0.164 (inactive)
same,composite z-score,[15],3.13
same,z-score,[16],1.02 (inactive)
same,composite z-score,[17],0.266
same,composite z-score,[18],1.33
same,composite z-score,[19],1.08
same,composite z-score,[20],0.038
CC(C)C(=C=CC[C@H](O)c1ccc(OCCO)cc1)C[C@H](O)c1cc(Cl)cc(Cl)c1O,composite z-score,[1],-0.321
same,composite z-score,[2],1.35
same,composite z-score,[3],-0.0076
same,composite z-score,[4],0.85
same,composite z-score,[5],0.869
same,composite z-score,[6],1.31
same,composite z-score,[7],1.24
same,z-score,[8],-1.66 (inactive)
same,composite z-score,[9],0.32
same,composite z-score,[10],0.0722
same,composite z-score,[11],1.4
same,z-score,[12],0.297 (inactive)
same,z-score,[13],-3.66 (inactive)
same,z-score,[14],-0.558 (inactive)
same,composite z-score,[15],1.78
same,z-score,[16],0.192 (inactive)
same,composite z-score,[17],0.0511
same,composite z-score,[18],1.41
same,composite z-score,[19],1.04
same,composite z-score,[20],-0.008
CC(C)(C)OC(=O)CC[C@]1(C(=O)NCCN2CCOCC2)N=C(c2ccc(OCCCO)cc2)O[C@H]1c1ccccc1N=[N+]=[N-],composite z-score,[1],0.85
same,composite z-score,[2],1.55
same,composite z-score,[3],0.105
same,composite z-score,[4],0.606
same,composite z-score,[5],0.1
same,composite z-score,[6],1.72
same,composite z-score,[7],1.39
same,z-score,[8],4.57 (inactive)
same,composite z-score,[9],0.778
same,composite z-score,[10],0.913
same,composite z-score,[11],1.49
same,z-score,[12],-0.417 (inactive)
same,z-score,[13],-0.437 (inactive)
same,z-score,[14],-0.535 (inactive)
same,composite z-score,[15],3.38
same,z-score,[16],0.102 (inactive)
same,composite z-score,[17],0.373
same,composite z-score,[18],-0.238
same,composite z-score,[19],0.412
same,composite z-score,[20],0.0988
O=C(NC1CC1)[C@@H]1c2ccccc2C(=O)N(Cc2ccccc2)[C@H]1c1ccc(CO)cc1,composite z-score,[1],0.176
same,composite z-score,[2],-0.301
same,composite z-score,[3],-0.0606
same,composite z-score,[4],0.207
same,composite z-score,[5],-0.454
same,composite z-score,[6],1.4
same,composite z-score,[7],1.4
same,z-score,[8],-2.71 (inactive)
same,composite z-score,[9],0.646
same,composite z-score,[10],-0.493
same,composite z-score,[11],0.449
same,z-score,[12],0.763 (inactive)
same,z-score,[13],0.109 (inactive)
same,z-score,[14],0.0225 (inactive)
same,composite z-score,[15],2.63
same,z-score,[16],0.958 (inactive)
same,composite z-score,[17],-0.479
same,composite z-score,[18],-0.43
same,composite z-score,[19],-0.0341
same,composite z-score,[20],-0.366
C=CCNC(=O)[C@@H]1[C@H]2C(=O)O[C@H](c3ccccc3)[C@H](c3ccccc3)N2[C@H](c2ccccc2OCCO)[C@@]12C(=O)N(C(=O)OCCOC)c1ccc(C#CC3=CCCCC3)cc12,composite z-score,[1],-0.0809
same,composite z-score,[2],0.683
same,composite z-score,[3],0.0496
same,composite z-score,[4],0.586
same,composite z-score,[5],-0.0189
same,composite z-score,[6],0.457
same,composite z-score,[7],1.2
same,z-score,[8],-1.11 (inactive)
same,composite z-score,[9],0.206
same,composite z-score,[10],-0.178
same,composite z-score,[11],1.54
same,z-score,[12],0.363 (inactive)
same,z-score,[13],-0.0834 (inactive)
same,z-score,[14],3.14 (inactive)
same,composite z-score,[15],2.31
same,z-score,[16],0.906 (inactive)
same,composite z-score,[17],-0.205
same,composite z-score,[18],1.34
same,composite z-score,[19],1.15
same,composite z-score,[20],-0.0435
C=C[C@@H](COC(C)=O)NS(=O)(=O)c1ccc(Br)cc1,composite z-score,[1],-0.35
same,composite z-score,[2],0.242
same,composite z-score,[3],-0.0296
same,composite z-score,[4],0.135
same,composite z-score,[5],0.414
same,composite z-score,[6],0.0227
same,composite z-score,[7],0.564
same,z-score,[8],1.39 (inactive)
same,composite z-score,[9],0.111
same,composite z-score,[10],-0.0672
same,composite z-score,[11],0.317
same,z-score,[12],-0.952 (inactive)
same,z-score,[13],-15.7 (active)
same,z-score,[14],-1.36 (inactive)
same,composite z-score,[15],0.399
same,z-score,[16],-0.819 (inactive)
same,composite z-score,[17],-0.176
same,composite z-score,[18],0.516
same,composite z-score,[19],0.269
same,composite z-score,[20],-0.157
Cc1ccc(C(C)CC(O)C2C=CC3C(=O)N(c4ccccc4)C(=O)C3N2Nc2ccc(C(C)C)cc2)o1 (stereo not given),composite z-score,[1],1.15
same,composite z-score,[2],1.05
same,composite z-score,[3],0.102
same,composite z-score,[4],0.712
same,composite z-score,[5],1.58
same,composite z-score,[6],1.93
same,composite z-score,[7],0.765
same,z-score,[8],0.543 (inactive)
same,composite z-score,[9],0.992
same,composite z-score,[10],-0.0772
same,composite z-score,[11],0.843
same,z-score,[12],0.379 (inactive)
same,z-score,[13],0.0145 (inactive)
same,z-score,[14],0.842 (inactive)
same,composite z-score,[15],1.28
same,z-score,[16],-1.36 (inactive)
same,composite z-score,[17],0.295
same,composite z-score,[18],-0.641
same,composite z-score,[19],1.04
same,composite z-score,[20],0.14
